A selection: hits, their analogues and other compounds. The true share with any hit is near 8%.
PostGolgi ctrl: growth inhibition of yeast control strain, primary screen, counter-screen for post-Golgi transport modulator project; efflux-deficient yeast background strain, growth absorbance A615, 16 h; inhibition, % at 10 µM; actives 5% (n = 98,000)
Cav32 inh: Cav3.2 calcium influx blockers – cell-based, Fluo-4 calcium fluorescence, FDSS, MLSMR library, primary screen. Voltage-dependent T-type calcium channel subunit alpha-1H (Homo sapiens), O95180. Cav3.2-expressing cells; stronger effect = lower value. B-score at 10 µM. actives 4% (n = 100,000). AID 449739, 2010;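 active = single-dose well whose peak fluorescence ratio is a statistical outlier from its plate by either plate-standardised score or position-corrected B-score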
PostGolgi yeast: phenotypic screen on post-Golgi transport, primary screen; post-Golgi transport phenotypic cell assay; inhibition, % at 10 µM; actives 0.9% (n = 98,000); AID 739, 2007;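 also: yeast cells grown in 1536-well plates; yeast grown about 18 h at 30C before absorbance read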
PTK2B oligo ant: antagonists of Pyk2 self-association, primary screen, Q293 cells, FERM NanoBiT luminescence, HTS; Protein-tyrosine kinase 2-beta (Homo sapiens), Q14289; stronger effect = lower value; z-score (the deposit names both 25 µM and 10 µM); actives 0.83% (n = 99,000);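 active = Z-score of -3 or lower, scaled per plate to the spread of control and sample wells; inactive = z-score above -3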;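 also: negative z-score means lost luminescence so less FERM oligomerization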
* = called active by the depositor; nt = no result given. Rule as the data show it, unless noted: active = inhibition above about 30%; inactive = the rest.

SMILES | PostGolgi ctrl | Cav32 inh | PostGolgi yeast | PTK2B oligo ant
COc1ccc(C(=O)NCc2ccccn2)cc1 | nt | 0.598 | nt | 0.01
Cc1cc(Nc2ccccc2)n(-c2ccc(Br)cc2)n1 | 12.0 | -7.18* | -1.0 | -0.28
CN(CC(=O)Nc1ccncc1)S(=O)(=O)c1ccc(Br)cc1 | 3.6 | 0.369 | 3.5 | -0.14
Cc1ccc(-c2ccc3c(c2)S(=O)(=O)c2ccccc2C3=O)cc1 | nt | -0.293 | nt | nt
CSc1cccc(NC(=O)COc2ccccc2)c1 | 5.1 | -3.23 | -3.1 | 0.22
CSc1nnnn1-c1ccc(C(=O)O)cc1 | 25.3 | 0.516 | 9.0 | 0.36
Cc1nc2sccn2c1-c1nc(-c2cc3ccccc3o2)cs1 | 34.3* | nt | 1.2 | 0.56
Oc1ccc(Cl)cc1-c1cc(-c2ccccc2Cl)[nH]n1 | nt | -0.261 | nt | -1.06
COc1ccc(OC)c(C(=O)c2oc3ccccc3c2NC(C)=O)c1 | 20.9 | -0.276 | -13.2 | -0.41
CCOC(=O)c1c(C)oc2ccc(OCC(N)=O)cc12 | 2.9 | -1.73 | -0.8 | 0.06
COc1ccc(-c2nnc(N3CCC(C)CC3)c3ccccc23)cc1 | 1.3 | nt | 4.8 | 0
N#Cc1cn(CCOc2ccccc2F)c2ccccc12 | 57.9* | -2.66 | -3.5 | -1.99
CCOc1ccccc1NC(=O)CSCC(=O)Nc1ccccc1 | -3.5 | -2.06 | -6.5 | 0.24
CCOC(=O)c1c(C)[nH]c(C(=O)C(C)Sc2ccc(Cl)cc2)c1C (configuration not stated) | 28.8 | -5.81* | 7.7 | 0.71
Cn1c(=O)c2c(nc(NCc3ccco3)n2CC(O)COc2ccccc2)n(C)c1=O (configuration not stated) | 40.1* | nt | -0.7 | 1.57
CC(C)OC(=O)CCC1(C(=O)O)CCC(=O)NC1 (configuration not stated) | -3.4 | -0.225 | -10.9 | 0.21
COC(=O)C(NC(=O)c1ccccc1)(Nc1nc(C)cs1)C(F)(F)F (configuration not stated) | -1.0 | 0.818 | -9.3 | 0.52
CCC(C)(C)n1nnnc1C(c1cc2cc(C)cc(C)c2[nH]c1=O)N1CCN(Cc2ccc3c(c2)OCO3)CC1 (configuration not stated) | 37.0* | nt | 17.9 | 0.13
O=C(c1ccc(C(=O)N2CCCc3ccccc32)s1)N1CCCc2ccccc21 | 100.3* | -7.82* | 105.4* | -3.28*
O=C(c1sc2ccccc2c1Cl)N(Cc1ccccc1Cl)C1CCS(=O)(=O)C1 (configuration not stated) | 30.9* | -1.73 | 6.4 | -1.68
C=CCn1c(NC(C)c2cc(Cl)ccc2O)nc2ccccc21 (configuration not stated) | 31.5* | nt | -4.7 | nt
Cc1sc(NC(=O)c2ccco2)c(C(c2cccnc2)N2CCCC2)c1C (configuration not stated) | 38.8* | -0.818 | -0.1 | -1.78
Cc1cc2ccccc2c(=O)n1CC(=O)NCC(=O)N1CCN(c2ccccc2F)CC1 | 9.3 | -3.78* | 0.8 | 0.14
COC(=O)C1=C(C(=O)OC)[C@@H]2Nc3ccccc3[C@@]23C[C@@H](C(=O)OC)N(C(=O)c2cccs2)C3=N1 | nt | -0.155 | nt | nt
O=C(NCCCc1ccccc1)C1CCN(c2nnc(-n3cccc3)s2)CC1 | 38.5* | -1.62 | -3.1 | nt
SMILES | PostGolgi ctrl | Cav32 inh | PostGolgi yeast | PTK2B oligo ant
Cc1c(CCOC(=O)C23CC4CC(CC(C)(C4)C2)C3)sc[n+]1Cc1ccccc1 | 33.8* | 1.41 | -3.4 | 0.92
C/C(CC(=O)Nc1cccc(Cl)c1)=N\NC(=O)Cc1ccc(Cl)cc1 | 12.3 | -9.13* | -3.8 | 2.34
Cc1onc(-c2c(F)cccc2Cl)c1C(=O)NCC1COc2ccccc2O1 (configuration not stated) | 36.5* | -1.59 | 5.3 | 0
Cc1ccc(CN2CC(C(=O)Nc3ccc(S(=O)(=O)Nc4cc(C)nc(C)n4)cc3)CC2=O)cc1 (configuration not stated) | 32.5* | 0.973 | -20.4 | 0.84
Cc1ccc(-n2c(=O)c3sccc3n(CC(=O)NCc3ccco3)c2=O)cc1F | -1.0 | -0.0416 | -7.0 | 0.29
N#Cc1c(SCc2cccc(Cl)c2)sc(C(=O)c2ccccc2)c1N | 12.3 | -1.92 | -1.4 | 1.43
Cc1oc(-c2ccccc2)cc1C(=O)Nc1cccc2ccccc12 | 30.3* | -4.97* | -7.7 | 0.93
CC(C)(C)c1nnc(NC(=O)NS(=O)(=O)c2ccccc2)s1 | 15.8 | -0.0512 | -22.4 | 0.89
COc1ccc(NC(=O)CCc2nc(-c3ccc(C)cc3)no2)cc1Cl | 9.1 | -0.775 | 0.5 | 0.43
COc1ccccc1CNC(=O)c1cc2c(C)nn(Cc3ccc(F)cc3)c2s1 | 33.4* | -1.4 | -3.9 | -1.28
CC1CC(N(C(=O)c2ccccc2Cl)c2ccccc2)c2ccccc2N1 (configuration not stated) | 38.6* | nt | 3.2 | -3.65*
CCN(CC)CCN(C)Cc1ccc(Br)cc1 | 2.9 | -3.53 | 1.2 | 0.44
COc1ccc(-c2c3c(=O)n(C)c(=O)n(C)c3cn2C2CCCCC2)cc1 | 41.1* | -1.2 | -18.1 | -0.69
Cn1c(Cc2ccccc2)nnc1SCC(=O)c1cccs1 | -6.5 | -0.78 | -7.8 | 0.23
O=C(CN1CCN(Cc2ccc(F)cc2Cl)C1=O)NCCc1ccc(Cl)cc1 | 36.6* | -4.17 | 21.8 | 1.09
COc1ccc(OC)c2c1sc(=NC(=O)c1cccc(N3C(=O)CCC3=O)c1)n2C | 30.6* | 1.26 | -11.3 | nt
CCCCOc1ccc(C(=O)NCc2ccccn2)cc1 | 35.3* | 0.0682 | -4.4 | -1.23
Cc1[nH]c2ccccc2c1C(=O)CSc1nc2cc(S(=O)(=O)N3CCCCC3)ccc2o1 | 9.4 | -3.59 | 12.4 | -0.65
CN1CCN(CCCNC(=O)Cn2nc(-c3ccccc3)ccc2=O)CC1 | -1.5 | 0.693 | 40.7* | 0.1
CCOC(=O)CC1(CC(=O)OCC)NC(=O)c2c(C)sc(C(=O)OCC)c2N1 | 11.9 | 0.695 | -0.2 | 0.08
CCOc1ccccc1-c1cc(C(=O)N/N=C/c2ccc3c(c2)OCO3)c2ccccc2n1 | 91.6* | -0.606 | 52.8* | -2.38
Cc1ccc(C)c(N2CCN(S(=O)(=O)c3ccc4c(c3)OCCO4)CC2)c1 | 21.7 | -1.85 | -3.6 | -3.92*
COC(=O)C(CCSC)NC(=O)c1cccc([N+](=O)[O-])c1 (configuration not stated) | -8.2 | 0.713 | -7.8 | 1.16
Cc1ccccc1Cc1c(C)nc2c(C(=O)NCc3ccco3)cnn2c1C | 42.4* | -5.17 | -13.6 | -0.7
CN1C(=O)c2ccccc2C(C(=O)NCC2CCCO2)C1c1c[nH]c2ccccc12 (configuration not stated) | -1.9 | 0.198 | -2.8 | 0.18
CC1(C)C(=O)N(OCc2ccccc2)C(C)(C)C(=O)N1OCc1ccccc1 | 12.7 | nt | 4.1 | 0.45
